Most compounds without a hit are left out; they make up all but 11% or so of the library.
NPR1 antag – Natriuretic polypeptide receptor (hNpr1) antagonism - Primary qHTS; Atrial natriuretic peptide receptor 1 (Homo sapiens), P16066; HEK293 hNpr1 GloSensor cGMP, ANP-stimulated luminescence; Potency, µM (titrated, usually from 46.3 µM), for inactives: at the top dose activity change, negative = inhibition, usual class: inhibitors; 76,000 compounds, 1.6% hits; AID 1347048, 2019; calls by dose curve; note: nearly all actives have a fitted effect of over 60% in size
Target sequence (P16066 whole entry, looked up): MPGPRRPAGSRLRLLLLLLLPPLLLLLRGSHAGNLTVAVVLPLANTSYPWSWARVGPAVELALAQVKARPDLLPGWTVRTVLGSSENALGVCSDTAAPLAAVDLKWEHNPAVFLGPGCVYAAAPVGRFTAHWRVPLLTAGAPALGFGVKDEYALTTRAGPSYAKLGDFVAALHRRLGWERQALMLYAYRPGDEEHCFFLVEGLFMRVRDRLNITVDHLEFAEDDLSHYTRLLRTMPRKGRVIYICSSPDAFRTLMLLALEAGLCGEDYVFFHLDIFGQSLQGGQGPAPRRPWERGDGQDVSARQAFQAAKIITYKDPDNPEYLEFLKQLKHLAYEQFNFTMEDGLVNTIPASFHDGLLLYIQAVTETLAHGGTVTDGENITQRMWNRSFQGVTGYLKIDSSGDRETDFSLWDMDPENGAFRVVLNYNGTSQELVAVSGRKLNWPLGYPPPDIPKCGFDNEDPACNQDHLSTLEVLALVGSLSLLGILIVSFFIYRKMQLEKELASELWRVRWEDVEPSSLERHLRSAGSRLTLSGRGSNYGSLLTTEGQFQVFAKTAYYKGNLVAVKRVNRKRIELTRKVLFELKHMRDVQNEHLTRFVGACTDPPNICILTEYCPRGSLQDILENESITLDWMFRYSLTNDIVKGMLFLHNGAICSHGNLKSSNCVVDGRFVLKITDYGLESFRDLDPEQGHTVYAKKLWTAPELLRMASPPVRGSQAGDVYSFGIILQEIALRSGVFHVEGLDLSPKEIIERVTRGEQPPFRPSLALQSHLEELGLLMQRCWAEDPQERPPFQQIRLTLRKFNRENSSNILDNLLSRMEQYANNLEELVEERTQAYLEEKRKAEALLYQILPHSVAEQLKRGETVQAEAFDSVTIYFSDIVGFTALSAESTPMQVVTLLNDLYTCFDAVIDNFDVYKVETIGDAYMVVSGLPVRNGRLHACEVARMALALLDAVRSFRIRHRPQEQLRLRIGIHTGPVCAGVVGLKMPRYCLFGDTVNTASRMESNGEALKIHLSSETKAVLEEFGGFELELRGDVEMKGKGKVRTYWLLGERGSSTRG
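Compound pre-incubated 30 min at room temperature on GloSensor-loaded HEK293 cells stably carrying hNpr1 and the pGS-40F cGMP biosensor. Stimulation uses hNppA at 0.1 nM final; luminescence is taken at baseline and 20 min post-agonist.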
HEK cytotox – Cytotoxic Profiling in HEK 293 Cell Line of Diverse Libraries Using Quantitative High-Throughput Screening; HEK 293 viability, ATP luminescence (CellTiter-Glo), 48-72 h; Potency, µM (series often up to 115 µM), inactives show at the highest dose activity change, negative = cytotoxicity, most hits filed as inhibitors; 94,000 compounds, 6.6% hits; AID 1345083, 2018; note: nearly all actives have a fitted effect of over 60% in size
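HEK 293 cells at 250 cells/well were exposed to compounds by pintool transfer for 48 or 72 hr at 37 degree Celsius, 5% CO2. Viability was read as ATP-coupled luminescence with CellTiter-Glo after 10 min at room temperature.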
FLuc inh – Firefly luciferase inhibition profiling of diverse chemical library using quantitative high-throughput screening; 76,000 compounds, 2.5% hits; purified P. pyralis luciferase, luminescence, biochemical; Luciferin 4-monooxygenase (Photinus pyralis), P08659; Potency, µM (doses to about 115 µM), actives largely listed as inhibitors; note: nearly all actives have a fitted effect of over 65% in size
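Biochemical qHTS: compound (6-point titration) added to 10uM D-luciferin plus 10uM ATP in Tris acetate pH 7.5 buffer with Mg, Tween-20 and BSA, then purified enzyme at 10nM; light output imaged.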
NIH3T3 tox – Cytotoxic Profiling in NIH 3T3 Cell Line of Diverse Libraries Using Quantitative High-Throughput Screening; NIH 3T3 viability, CellTiter-Glo ATP luminescence, 48-72 h; Potency, µM (titrated, usually from 96.7 µM), without a hit: top-dose activity change, negative = cytotoxicity, most hits filed as inhibitors; 94,000 compounds, 4.3% hits; note: nearly all actives have a fitted effect of over 55% in size
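Cytotoxicity is measured as loss of cellular ATP: NIH 3T3 cells (400/well) are exposed to compound for 48 or 72 hr at 37 °C, then CellTiter-Glo luminescence is imaged after 10 min at room temperature.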
The depositor's hits bear a star; [ ] = dose if it differs, or a comment. Unless noted, calls come from the whole dose curve; as a rule, active = well fitted curve in the direction sought with a large enough effect; inconclusive = small, poorly fitted or top-dose-only effect, or another doubt; inactive = no such curve, though single readings can be large; an effect the other way counts as inactive or inconclusive. % is set by controls: 0 for no effect and ±100 for the full control effect; potency is the fitted concentration of half-maximal effect.

Screening O=S1(=O)c2cccnc2OC(COc2ccccc2)CN1Cc1cccs1 (stereo not given) returned HEK cytotox inconclusive and NIH3T3 tox 28µM*.
`O=C(c1ccc2cc[nH]c2c1)N1CCC2(CC1)N=C(c1ccccc1)NO2` gave NPR1 antag -20%, HEK cytotox inconclusive, FLuc inh 28µM* and NIH3T3 tox -20%.
Screening O=C(NCc1cccc(C(F)(F)F)c1)c1ccc2nnc(Cc3ccc(Cl)cc3)n2c1 returned HEK cytotox 32µM* and NIH3T3 tox 22µM*.
`CNC(=O)c1cc2cc(-c3c(C)noc3C)nc(-c3ccc(F)cc3OC)c2o1` gave NPR1 antag 4%[70.6 µM], HEK cytotox -19%[172 µM], FLuc inh inactive and NIH3T3 tox inconclusive.
CSc1ccc(-c2ccc3c(c2)C(=O)N2CCN(C(=O)CC(C)(C)C)C[C@@H]2C(=O)N3)cc1 was read as NPR1 antag -20%, HEK cytotox 35µM*, FLuc inh inactive and NIH3T3 tox inconclusive.
O=C(CCC1CCCCC1)NC1CCN(c2ccc(=O)n(CC3CC3)n2)CC1 was read as NPR1 antag inconclusive, HEK cytotox inconclusive, FLuc inh inactive and NIH3T3 tox inconclusive.
`O=C(CCc1conc1-c1cccc(F)c1)NCc1ccc(Cl)cc1` gave NPR1 antag -8%, HEK cytotox inconclusive, FLuc inh inactive and NIH3T3 tox -26%.
Screening Cc1ccc(CN2CCc3nc(C(C)C)nc(-c4ccc(O)cc4)c3C2)cc1 returned NPR1 antag 1%, HEK cytotox inconclusive, FLuc inh inactive and NIH3T3 tox inconclusive.
For Cc1nn(-c2ccc(C(C)C)cc2)c(C)c1[C@@H]1C=C[C@@H](NCc2ccccc2)C1 the results were NPR1 antag -13%[70.6 µM], HEK cytotox 25µM*, FLuc inh 63µM* and NIH3T3 tox 11µM*.
O=C(c1cccc(C(F)(F)F)c1)N1CCOCC2(CN(Cc3ccccc3)C2)C1 was read as NPR1 antag -3%[70.6 µM], HEK cytotox 7.1µM*, FLuc inh inactive and NIH3T3 tox 7.1µM*.
For NC(=O)Cc1c[nH]c2ncc(-c3cccc(N4CCOCC4)c3)cc12 the results were NPR1 antag 2%[70.6 µM], HEK cytotox -8%[172 µM], FLuc inh inactive and NIH3T3 tox 100µM*.
For COc1ccc(C(=O)N2CCN(c3nc4ncccc4o3)CC2)cc1 the results were NPR1 antag 0%[70.6 µM], HEK cytotox inactive, FLuc inh inactive and NIH3T3 tox -15%[138 µM].
For COc1ccccc1-c1cc(C(=O)N2CCN(C(C)=O)CC2)c2cnn(C)c2n1 the results were HEK cytotox -9% and NIH3T3 tox -18%.
For CN(Cc1ccccc1)C(=O)Cc1ccc(N(Cc2cccc(F)c2)C(=O)c2ccco2)cc1 the results were NPR1 antag -20%, HEK cytotox inconclusive, FLuc inh inactive and NIH3T3 tox 35µM*.
CCn1nccc1C(=O)N1CC(Oc2ccc(-c3nc(-c4ccccc4)no3)cc2)C1 was read as NPR1 antag 4.5µM*, HEK cytotox 11µM*, FLuc inh inconclusive and NIH3T3 tox inconclusive.
CCCCn1c(=O)c(C(=O)N2CCN(C(=O)Nc3ccccc3)CC2)nc2cccnc21 was read as HEK cytotox 1% and NIH3T3 tox -32%.
For COc1ccc(Nc2ccnc(N3CCC(NC(=O)Cc4cccc(Cl)c4)CC3)n2)cc1 the results were HEK cytotox 25µM* and NIH3T3 tox 20µM*.
CN1CCC2(Cc3ccccc3CN(C(=O)c3ccccc3)C2)C1 (stereo not given) was read as HEK cytotox inconclusive and NIH3T3 tox -24%.

Screening results: PubChem, National Center for Advancing Translational Sciences (NCATS)
